Data taken from PubChem BioAssay AID1117361 (Southern Research Institute, 2015).
The campaign covered roughly 3,600 compounds. About 900 (25%) were called active. The rule behind the calls is not given here. The list is a sample of the results. Measured potencies and affinities stand elsewhere.

Biological target: Protein Tat (Human immunodeficiency virus type 1 group M subtype B (isolate HXB2)) (UniProt P04608)
Assay: inhibitors of Tat binding to TAR RNA, dose response, counter-screen for Vif-APOBEC3G degradation inhibitor project, biochemical, fluorescence polarization, FAM-labeled TAR RNA (AID 1117361)
Conditions: outcome: dose series up to 100 µM unless noted; series mostly up to 100 µM

| SMILES | outcome |
| --- | --- |
| COc1c(OC(C)=O)ccc(/C=C/c2ccc3ccccc3n2)c1[N+](=O)[O-] | inactive |
| COC1=C(OC)C(=O)C(Sc2ccc3ccccc3c2)=CC1=O | inactive |
| CCNC(=O)NC(=O)COC(=O)CNC(=O)COc1ccccc1 | inactive |
| CCOC(=O)CNc1nc(-c2ccncc2)nc2ccccc12 | inactive |
| Cc1ccc(NC(=O)C(=O)c2c(-c3ccccc3)cc3ccccn23)cc1S(=O)(=O)N1CCOCC1 | inactive |
| O=C(C1CC(c2ccccc2O)=NO1)N1CCCCC1 (stereo not given) | inactive |
| Oc1ccc(/C=N/N2CCCCC2)c(O)c1 | inactive |
| Cc1ccc(NC2=NCCCCC2)cc1C | inactive |
| Cc1ccc(C(C[N+](=O)[O-])Sc2ccc(N)cc2)cc1 (stereo not given) | inactive |
| CCCCc1ccc(NC(=O)CC(C)(C)C)cc1 | inactive |
| COC(=O)c1sccc1NC(=O)CC1C(=O)NCCN1C(=O)Nc1ccccc1 (stereo not given) | inactive |
| COc1ccc(C2SCC(C(=O)NCc3ccc(F)cc3)N2C(C)=O)cc1 (stereo not given) | inactive |
| O=C(Nc1ccc(F)c(Cl)c1)c1cccnc1 | inactive |
| Cc1ccc(S(=O)(=O)C2(C(=O)Nc3cccc(F)c3)CC2)cc1 | inactive |
| CC(C)Cc1cc(C(=O)Nc2cccc(O)c2)no1 | inactive |
| O=C(NNC(=O)c1cccnc1)Nc1ccc([N+](=O)[O-])cc1 | inactive |
| CN1CCN(C(CNC(=O)c2ccc(Br)o2)c2ccc(F)cc2)CC1 (stereo not given) | inactive |
| CCOc1ccc(C2c3c(oc4ccccc4c3=O)C(=O)N2CCCN2CCOCC2)cc1 (stereo not given) | inactive |
| COc1ccc(C(C(C(=O)c2cccs2)N2CCOCC2)N2CCOCC2)cc1OC (stereo not given) | inactive |
| CN(C(=O)c1ccc(OC2CCN(S(=O)(=O)N(C)C)CC2)cc1)C1CCCCC1 | inactive |
| COc1ccc(N2CCN(CCNC(=O)Nc3ccc(Cl)cc3)CC2)cc1 | inactive |
| Cc1cc2nc(C)n(CCCNC(=O)Nc3ccc(F)cc3)c2cc1C | inactive |

| SMILES | outcome |
| --- | --- |
| Cc1cccc2nc(C(=O)Nc3cccc(C(=O)NC4CC4)c3)cn12 | inactive |
| CC(=O)c1cccc(NC(=O)NCCS(C)=O)c1 (stereo not given) | inactive |
| COc1ccc(NC(=O)Cc2ccc(Cl)cc2)cc1NC(=O)c1ccco1 | inactive |
| Cc1ccc(NC(=O)Nc2ccc3c(c2)nc(C)n3C)cc1 | inactive |
| O=C(Nc1ccccc1)NC1CCN(CCCN2C(=O)c3ccccc3C2=O)CC1 | inactive |
| Cc1ccc(NCc2nnc(SCC(=O)N(Cc3ccccc3)C(C)(C)C)o2)c(C)c1 | inactive |
| CNC(=O)C(=O)N/N=C/c1cccnc1 | inactive |
| O=C(CN(C(=O)c1cc2c(s1)CCC2)C1CCCC1)NCc1cccs1 | inactive |
| CCCc1nc2ccccc2c(=O)n1NC(=O)c1c(O)c2cccc3c2n(c1=O)CCC3 | inactive |
| COC(=O)Cc1cc(=O)[nH]c(/N=C(\N)Nc2ccc(C)cc2)n1 | inactive |
| O=C(N/N=C\c1ccc(Cl)cc1)C1=NOC2COC3(CCN(c4ccc([N+](=O)[O-])cc4)CC3)OCC12 (stereo not given) | inactive |
| CCC(C)N1CC23C=CC(O2)C(C(=O)OC)C3C1=O (stereo not given) | inactive |
| COCC(=O)Nc1sc2c(c1C(=O)OC)C(C(=O)OC)CC2 (stereo not given) | inactive |
| CCOC(=O)c1c2c(n(Cc3ccccc3)c1C)C(=O)C(=O)c1ccccc1-2 | inactive |
| CCOC(=O)C1=C(Cc2ccc(Cl)cc2)C(=O)c2ccccc2C1=O | inactive |
| COc1c(F)c(F)c(C(=O)Nc2ccccc2N2CCN(C(C)=O)CC2)c(F)c1F | inactive |
| O=C(Nc1ccccc1N1CCCCC1)c1ccccc1F | inactive |
| COc1ccc(S(=O)(=O)N(C(C)=O)c2ccc3oc(=O)sc3c2)cc1 | inactive |
| O=C1C(Cl)=C(Oc2ccccc2)C(=O)c2ccccc21 | inactive |
| CC(OC(=O)c1cccc(O)c1)C(=O)N(C)Cc1ccccc1 (stereo not given) | inactive |
| CC(=O)Nc1ccc(NC(=O)c2sc3nc4c(c(-c5ccc(C)cc5)c3c2N)CCC4)cc1 | inactive |
| CSc1ncccc1C(=O)NCc1nnc2ccccn12 | inactive |

| SMILES | outcome |
| --- | --- |
| O=C(Cn1c(NCCO)nc2ccccc21)NCC(F)(F)F | inactive |
| O=C(CSc1nnc(CN2CCCCC2)n1-c1ccccc1)c1ccc2c(c1)OCO2 | inactive |
| CC(NC(=O)c1ccco1)C(=O)N1CCc2ccccc2C1 (stereo not given) | inactive |
| O=C(CN(C1CCCCC1)C1CCCCC1)N1CCc2ccccc2C1 | inactive |
| Cc1ccc([C@H]2C(C(=O)O)=CC[C@@H](c3cccc(Cl)c3)N2S(=O)(=O)c2ccc(C)cc2)cc1 | inactive |
| COc1ccccc1-n1nnnc1SCC(=O)Nc1cc(C)on1 | inactive |
| O=c1cc2oc3cc(O)c(O)cc3c(-c3ccccc3O)c-2cc1O | inactive |
| OC(CN1CCCCC1)CN1CCCCC1 | inactive |
| CS(=O)(=O)N(CC(=O)N1CCN(Cc2ccccc2)CC1)c1ccc2c(c1)OCCO2 | inactive |
| CSCCC(CO)NC(=O)OCc1ccccc1 (stereo not given) | inactive |
| C[C@H](NC(=O)OCc1ccccc1)C(=O)NNC(=O)[C@H](C)NC(=O)OCc1ccccc1 | inactive |
| O=C(Nc1nnc(C2CC2)o1)c1ccc(S(=O)(=O)N2CCCc3ccccc32)cc1 | inactive |
| Cc1ccc(N2CC(NC(=O)N3CCN(C(=O)c4ccco4)CC3)CC2=O)cc1 (stereo not given) | inactive |
| CSc1ccc(C2Nc3ccccc3-c3cc(C)nn32)cc1 (stereo not given) | inactive |
| O=S(=O)(Nc1ccc2c(c1)OCCO2)c1cnc[nH]1 | inactive |
| O=C(Nc1ccc2c(c1)OCO2)c1cccc(S(=O)(=O)N2CCCC2)c1 | inactive |
| COc1ccc(S(=O)(=O)Nc2ccc3c(c2)OCO3)cc1C | inactive |
| O=C(CCc1ccc(S(=O)(=O)NCCc2ccccc2)cc1)Nc1ccc2c(c1)OCO2 | inactive |
| CS(=O)(=O)N1CCCCC1CCN1CCCCC1 (stereo not given) | inactive |
| CC1(C)CC(=O)C(C2NCCc3ccccc32)=C(O)C1 (stereo not given) | inactive |
| CCN(CC)CC(=O)Nc1nn(-c2ccccc2)nc1C(N)=O | inactive |
| Cc1ccc(S(=O)(=O)n2cnc3ccccc32)c(C)c1 | inactive |

| SMILES | outcome |
| --- | --- |
| CCCCNC(=O)c1c(O)c2cccc3c2n(c1=O)CCC3 | inactive |
| N#CC1(c2ccc(NC(=O)c3ccccc3F)cc2)CCCC1 | inactive |
| CCCCCn1c(CN2CCN(c3cc(Cl)ccc3C)CC2)nc2c1c(=O)[nH]c(=O)n2C | inactive |
| CCOc1c(OC)cccc1C1CC(=O)Nc2cc3c(cc21)OCCO3 (stereo not given) | inactive |
| CCc1ccccc1N(CC)C(=O)CCc1nc(-c2ccc(C)cc2)no1 | inactive |
| NS(=O)(=O)c1ccc(NC(=O)COC(=O)CC2Sc3ccccc3NC2=O)cc1 (stereo not given) | inactive |
| COc1cc(C(C2C(=O)CC(C)(C)CC2=O)C2C(=O)CC(C)(C)CC2=O)cc(OC)c1OC | inactive |
| O=C(Nc1cc(Cl)ccc1Oc1ccccc1)c1cnccn1 | inactive |
| Cc1cn(C2CCCCO2)c(=O)[nH]c1=O (stereo not given) | inactive |
| CN(C)NC1CCS(=O)(=O)C1 (stereo not given) | inactive |
| Cn1nnnc1SCC(=O)NCc1ccco1 | inactive |
| O=C(Cn1cnc2c(nnn2Cc2ccc(F)cc2)c1=O)NCc1ccco1 | inactive |
| COc1ccc2c(c1OC)C(=O)OC2Nc1nc(-c2cc3cc([N+](=O)[O-])ccc3oc2=O)cs1 (stereo not given) | inactive |
| CCOc1ccc(CCNC(=O)C2CC(C)=CCC2C(=O)O)cc1OCC (stereo not given) | inactive |
| CCC(Sc1nc2cc(OC)c(OC)cc2c(=O)n1Cc1ccco1)C(=O)NCCOC (stereo not given) | inactive |
| COc1ccc2c(=O)c3c(=O)n(-c4ccc(C)cc4)c(-c4ccccc4)nc3oc2c1 | inactive |
| CCN1/C(=C(\O)c2ccccc2)C(=O)c2ccccc2S1(=O)=O | inactive |
| COc1ccc(C2C(C#N)=C(N)Oc3n[nH]c(C)c32)cc1Cn1nnc2ccccc21 (stereo not given) | inactive |
| NC(=O)C1CCN(C(=O)C23CC4CC(CC(C4)C2)C3)CC1 | inactive |
